This note sets out measurements from PubChem BioAssay (NCATS).

Values joined by “and” are separate entries in the source; they are usually repeats but may differ in a detail not shown here. Equal entries are not always repeated. Records with an inconclusive call do not appear. Active and inactive are the calls of the source. Calls come from the whole dose curve; as a rule, active = well fitted inhibition curve with a large enough effect; inconclusive = small, poorly fitted or top-dose-only effect; inactive = no such curve, though single readings can be large or run the other way.
% is set by controls: 0 for no effect and ±100 for the full control effect.

A short description of this test: Primary qHTS for inhibitors of nuclear receptor binding SET domain protein 2 (NSD2) in an RCH-ACV wild type WT cells (2C) (AID 1645877). Note: nearly all actives have a fitted effect of over 70% in size. The conditions noted are these: RCH-ACV (leukaemia line) NSD2 WT (2C) viability, CellTiter-Glo, 72 h; series mostly up to 44.9 µM; activity change, negative = cell killing: at the top concentration. The source says:
Assay Provider: Jonathan D. Licht, MD
University of Florida College of Medicine, Gainesville, FL
Mutations in epigenetic regulators are common in relapsed pediatric acute lymphoblastic leukemia (ALL). Here, we uncovered the mechanism underlying the relapse of ALL driven by an activating mutation of the NSD2 histone methyltransferase (p.E1099K). […] Correction of this mutation restored glucocorticoid sensitivity. The transcriptional response to glucocorticoids was blocked in NSD2 mutant cells due to depressed glucocorticoid receptor (GR) levels and the failure of glucocorticoids to autoactivate GR expression. […] Pre-treatment of NSD2 p.E1099K cell lines and PDX samples with PRC2 inhibitors reversed glucocorticoid resistance in vitro and in vivo.
High-throughput drug screening of isogenic RCH-ACV cell lines was performed at the National Center for Advancing Translational Science (NCATS), National Institutes of Health as previously described (1). Briefly, isogenic RCH-ACV NSD2 p.E1099K mutant (9B) and WT cells (2C) were plated at 500 cells/well in a 1536-well plate with a 72-hour incubation with compounds prior to addition of CellTiter-Glo to assess cell viability. NCATS libraries screened include: NPC, MIPE 5.0, Kinase and NPACT. To determine compound activity in the qHTS assay, the concentration-response data for each sample was plotted and modeled by a four-parameter logistic fit yielding IC50 and efficacy (maximal response) values. The area under the curve (AUC) of the dose-response curve ensures both efficacy (magnitude of cell killing) and potency (concentration that elicits cell killing) are accounted for in the analysis of activity.
1. Tobie D Lee, Olivia W Lee, Kyle R Brimacombe, Lu Chen, Rajarshi Guha, Sabrina Lusvarghi, Bethilehem G Tebase, Carleen Klumpp-Thomas, Robert W Robey, Suresh V Ambudkar, Min Shen, Michael M Gottesman, Matthew D Hall. A High-Throughput Screen of a Library of Therapeutics Identifies Cytotoxic Substrates of P-glycoprotein. Mol Pharmacol. 2019, Nov;96(5):629-640.
On the technique in general: Quantitative high-throughput screening tests each substance at several concentrations.
For `C=C1/C(=C/C=C2\CCC[C@]3(C)[C@@H]([C@H](C)CC[C@@H](O)C(C)(C)O)CC[C@@H]23)C[C@@H](O)C[C@@H]1O`, the Potency was 10.3 µM (active).

Consider `O=C(Nc1ccc(Cl)cc1)c1ccccc1NCc1ccncc1`, for which the Potency was 18.3 µM (active).

As for `Cc1ccc(F)cc1S(=O)(=O)N[C@@H]1CCN(Cc2ccc(OC(C)C)cc2)C1`, the Potency is 18.3 µM (active).

As to `C=C1CC2OC(=O)C(COC)C2C(OC(=O)/C(C)=C\C)CC2(C)OC1=CC2=O` (stereo not given), the Potency was 2.26 µM (active).

For the compound `CC(C)(C)Oc1ccc(OCC2Cc3ccccc3CN2C(=O)c2cccc3ccccc23)cc1` (stereo not given), the “activity change, negative = cell killing” value is 4.57% (inactive).

Take `C=C1C(=O)OC2/C=C(/C)C3=CC(=O)C(C)(CC(OC(=O)/C(C)=C/COC(C)=O)C12)O3` (stereo not given): the Potency was 0.399 µM (active).

`CCn1c(-c2nonc2N)nc2c(C#CCO)ncc(OCCCN)c21`: the Potency was 5.78 µM (active).

As to `Cc1cc(F)c(C(=O)Nc2cccc(-c3nncn3C(C)C)n2)cc1-n1cnc(C2CC2)c1`, the Potency was 9.34 µM (active).

As for `CCC(=O)N1CCOc2c(cc(-c3ccc(OC)c(OC)c3)cc2OC[C@H]2CCCN(C)C2)C1`, the Potency is 7.28 µM (active).

In the case of `C=C1[C@H]2CC[C@H](C(=O)O)[C@@]23CC[C@H](C3)C1(C)C`, the “activity change, negative = cell killing” value is -20.9% (inactive).

For `COc1ccccc1N1CCN(CC(C(=O)NC(C)(C)C)c2ccccc2)CC1` (stereo not given), the “activity change, negative = cell killing” value is -5.29% (inactive).

For the compound `CC(C)C(C)C(O)C1CC23CC(=O)C4(O)C(=C2CCC3C1C)C=CC1(O)CC(O)CCC14C` (stereo not given), the “activity change, negative = cell killing” value is -21% [at 17.3 µM] (inactive).

On to `NCC1CCN(c2nccc(-c3ccc4ccccc4c3)n2)CC1`, for which the Potency was 1.18 µM (active).

For `O=C(Nc1nc2ccc([N+](=O)[O-])cc2s1)C1CCCCC1`, the Potency is 12.9 µM (active).

On to `CCC(CC)C(c1ccc(Nc2nc3ccccc3s2)cc1)n1cncn1` (stereo not given), for which the Potency was 18.6 µM (active).

Turning to `O=C(NCCN1CCOCC1)c1cc2c(Oc3ccc(NC(=O)C4(C(=O)Nc5ccc(F)cc5)CC4)cc3)ccnc2[nH]1`, the Potency was 12.9 µM (active).

Consider `Cc1ccc(C2(C(=O)N3CCC(n4nc(-c5ccccc5)oc4=O)CC3)CC2)cc1`, for which the “activity change, negative = cell killing” value is -30.1% (inactive).

With `COC1CCN(C(=O)c2cc(Cc3n[nH]c(=O)c4ccccc34)ccc2F)CC1`, the Potency is 8.33 µM (active).

For the compound `COc1cc(Br)c(S(=O)(=O)Nc2ccc(Cl)c(O[C@@H]3CCN(C)C3)c2)cc1OC`, the Potency was 11.5 µM (active).

For the compound `COc1ccc(NC(=O)c2ccc(C(=N)N(C)C)cc2)c(C(=O)Nc2ccc(Cl)cn2)c1`, the “activity change, negative = cell killing” value is -20.5% (inactive).

As to `Cc1cc2c(F)c(Oc3ncnn4cc(OCC(C)OC(=O)C(C)N)c(C)c34)ccc2[nH]1` (stereo not given), the Potency was 8.33 µM (active).

For the compound `CC(C)CC(=O)c1c(O)cc2c(c1O)C(CC(C)C)C1=C(O2)C(C)(C)C(=O)C(C)(C)C1=O` (stereo not given), the Potency is 7.96 µM (active).

For `NCC(CNc1nc(Nc2cccc(NC(=O)N3CCCC3)c2)ncc1I)C(=O)c1cccs1` (stereo not given), the Potency is 2.58 µM (active).

With `C=C1C(=O)O[C@@H]2C[C@]3(C)[C@@H](CCC(C)O)[C@@H]3C[C@H]12` (stereo not given in full), the Potency is 14.5 µM (active).

Consider `O=C(NC1(c2ccccc2)CC1)c1c(CN2CCC(N3CCCCC3)CC2)c(-c2cccc(C(F)(F)F)c2)nc2cc(Br)ccc12`, for which the Potency was 10.3 µM (active).

In the case of `C=C1C(=O)OC2C=C(C)CC/C=C(\CO)CC(O)C12` (stereo not given), the Potency was 20.5 µM (active).

For the compound `CNC(C)C(=O)NC(C(=O)N1CCCC1C(=O)Nc1snnc1-c1ccccc1)C1CCCCC1` (stereo not given), the “activity change, negative = cell killing” value was -17.4% (inactive).

In the case of `CCCCOC(=O)NS(=O)(=O)c1sc(CC(C)C)cc1-c1ccc(Cn2ccnc2)cc1`, the Potency was 20.9 µM (active).

Turning to `C=C1C(=O)O[C@@H]2[C@H]3C(C)=CC(=O)C3=C(C)CC[C@@H]12`, the Potency was 2.05 µM (active).

In the case of `N#Cc1ccc2ncnc(NCCc3ccccc3)c2c1`, the Potency was 4.09 µM (active).

Take `COc1cc2c(cc1NS(=O)(=O)c1ccc(Br)cc1C)n(C)c(=O)n2C`: the Potency is 7.28 µM (active).

For `COc1ccccc1-c1ccc(-c2cn(C(=O)N3CCCCC3Cc3ccccc3)nn2)cc1` (stereo not given), the “activity change, negative = cell killing” value is -27.6% (inactive).

As for `CC(=O)c1c(C)cc2cccc(O)c2c1O[C@@H]1O[C@H](CO)[C@@H](O)[C@H](O)[C@H]1O`, the Potency is 12.7 µM (active).

With `O=C1NC(=O)C(c2cnc3ccccn23)=C1c1cn2c3c(cc(F)cc13)CN(C(=O)N1CCCCC1)CC2`, the Potency is 5.2 nM (active) and 10.5 nM (active).

`O=C(NCC1(N2CCN(c3ccccc3)CC2)CCOCC1)c1cccnc1Sc1ccccc1`: the “activity change, negative = cell killing” value was -3.62% (inactive).

For the compound `O=S(=O)(N[C@H]1CCCC[C@@H]1N1CCOCC1)c1ccc(Cl)cc1`, the “activity change, negative = cell killing” value is -18.9% (inactive).

With `C=CC(=O)Nc1cccc(Nc2nc(Nc3ccc(OCCOC)cc3)ncc2F)c1`, the Potency was 3.72 µM (active).

With `c1cc(-c2cnn3cc(-c4ccc(N5CCNCC5)cc4)cnc23)c2cccnc2c1`, the Potency is 4.17 µM (active).

`C=C1C(=O)OC[C@@H]1C/C=C(\C)CC1CC(C)C(=O)O1` (stereo not given in full): the Potency is 23 µM (active).

`Cc1cc2ncc(C(=O)NCC(C)(C)NCC(=O)N3CCC[C@H]3C#N)cn2n1`: the “activity change, negative = cell killing” value was -6.85% (inactive).
